Compound activity as filed in PubChem.
TDP1 cell noCPT – qHTS for Inhibitors of human tyrosyl-DNA phosphodiesterase 1 (TDP1): qHTS in cells in absence of CPT; actives 15% (n = 420,000); Potency, µM (series often up to 46.2 µM), without a hit: top-dose activity change, negative = growth inhibition, hits mostly inhibitors; DT40 Tdp1-/- hTDP1 cells, no CPT, ATP luminescence, 48 h; note: potency is the fitted concentration of half-maximal effect; nearly all actives have a fitted effect of over 55% in size
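Camptothecin absent (DMSO only). Human TDP1-complemented DT40 knockout cells, 400 cells/well, 37 °C for minimum 48 hr; ATP measured via CellTiter-Glo, 30 min dark incubation, luminescence.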
HT1080 IDH1KD tx – toxicity to HT-1080 IDH1 knockdown cells (counter line); actives 2% (n = 360,000); HT-1080 IDH1 knockdown viability, ATP luminescence, 48 h; Potency, µM (doses to about 46.1 µM), for the others: at the top dose activity, negative = toxicity, most hits filed as cytotoxic;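 note: potency is the fitted concentration of half-maximal effect; 0% = DMSO wells and -100% = cell-free medium wells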
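Using the IDH1-knockdown HT-1080 line run in the same batch and compound series as the NT line, viability after 48 h at 37 °C was determined by CellTiter-Glo luminescence and expressed as % activity.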
TDP1 cell CPT – growth inhibition of DT40 Tdp1-/-;hTDP1 cells with camptothecin (screen for TDP1 inhibitors); chicken DT40 Tdp1-/-;hTDP1 cells + 20 nM CPT, ATP luminescence, 48 h; Potency, µM (series often up to 46.2 µM), for inactives: top-dose activity change, negative = growth inhibition, actives largely listed as inhibitors; actives 12% (n = 420,000); AID 686979; note: potency is the fitted concentration of half-maximal effect; nearly all actives have a fitted effect of over 55% in size
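Chicken DT40 Tdp1-/- cells stably complemented with human TDP1 were seeded at 400 cells/well in medium containing 20 nM camptothecin, exposed to pin-transferred compounds, and grown at 37 °C for at least 48 hr. Viability was read as ATP luminescence.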
IL-1B inflam inh – inflammasome signaling inhibition, IL-1 beta readout | actives 4.7% (n = 360,000) | AID 743279 | activity change, % at 57.5 µM | THP-1 LPS/ATP IL-1B secretion, AlphaLISA, 16 h; stronger effect = lower value; in the data active = activity change below about -50%; inconclusive = mostly about -30% to -49%
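Secreted IL-1B measured by AlphaLISA bead assay after 16 h compound exposure of THP-1 cells; compounds (final up to 57.5 uM) added 1 h before LPS (250 ng/mL) and ATP (1.25 mM) stimulation; lower signal means less secretion.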
HT1080NT lethal – kills 2HG-producing HT-1080-NT fibrosarcoma cells. Potency, µM (doses to about 46.1 µM), without a hit: at the highest dose activity, negative = less viability, most hits filed as cytotoxic. actives 1.6% (n = 360,000). HT-1080-NT fibrosarcoma viability, CellTiter-Glo ATP luminescence, 48 h;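 note: NT is the 2HG producing partner of a matched IDH1 knockdown line; potency is the fitted concentration of half-maximal effect; 0% = DMSO-treated cells and -100% = media-only wells without cells; nearly all actives have a fitted effect of over 55% in size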
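Viability of the 2HG-overproducing fibrosarcoma line after 48 hours of compound exposure at 37 degrees C was determined by luminescence with CellTiter-Glo, and concentration-effect curves were then fitted and categorized.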
* marks the source's active call; other numbers are inactive results; ? = inconclusive; / = not tested or not shown; [ ] = dose if it differs, or a comment. Only some compounds are listed: those with a hit (about 19% of all), similar ones and a draw of the others. Unless noted, calls come from the whole dose curve; as a rule, active = well fitted curve in the direction sought with a large enough effect; inconclusive = small, poorly fitted or top-dose-only effect, or another doubt; inactive = no such curve, though single readings can be large; an effect the other way counts as inactive or inconclusive. Unless noted, % is set by controls: 0 for no effect and ±100 for the full control effect.

SMILES	TDP1 cell noCPT	HT1080 IDH1KD tx	TDP1 cell CPT	IL-1B inflam inh	HT1080NT lethal
CC12CCC(=O)N1C(C(=O)NNC(=O)c1ccccc1)CS2 (configuration not stated)	1%	-7%	1%	4	8%
COc1ccc(Cc2c(-c3ccc(C#N)cc3)nc3c(Cl)cc(C(F)(F)F)cn23)c(C)c1	18µM*	-14%	?	0	0%
Cc1cccc(NC(=O)c2c(N)sc3c2CCC(C)C3)c1 (configuration not stated)	-55%	/	?	/	/
CCN(CC(=O)Nc1ccccc1C(F)(F)F)C(=O)c1ccc(-n2nc(C)c(CCC(=O)OC)c2C)cc1	21µM*	1%	?	21	0%
CC1(C)Cc2c(cnn2-c2ccccc2)C(=O)/C1=N\NC(=O)c1ccncc1	?	-7%	18µM*	15	-9%
CCOC(=O)C1CCN(C(=O)c2cccc(NS(=O)(=O)c3ccc(F)c(F)c3)c2)CC1	-12%	2%	-10%	-101*	15%
COc1cccc(-c2cc3nc(-c4ccccc4)cc(N4CCC5(CC4)OCCO5)n3n2)c1	21µM*	5%[9.24 µM]	?	?	?
CC(=O)Nc1ccc(C)c(NS(=O)(=O)c2cccc(C(F)(F)F)c2)c1	0%	1%	7%	12	-10%
O=S(=O)(/C=C/c1ccccc1)N1CCN(c2cccc(Cl)c2)CC1	-6%	?	-14%	-10	-10%
CCN(CC(=O)Nc1c(F)cccc1F)C(=O)CCNC(=O)c1ccc([N+](=O)[O-])cc1	-6%	12%	-20%	1	8%
COc1ccc(OC)c(NC(=O)CSc2nc3n[nH]c(C)c3c(=N)n2-c2cccc(Cl)c2C)c1	16µM*	23µM*	?	-28	-18%
CCN(CC)C(=O)[C@H]1CC(CC(=O)NCCC2=CCCCC2)C(=O)N2CCc3c([nH]c4ccc(OC)cc34)[C@]12C (some centres not stated)	?	4%	?	?	7%
Cc1ccc(C(C)C)c(OCC(=O)Nc2ccc3c(c2)nc(CCNC(=O)c2ccco2)n3C)c1	10µM*	/	?	/	/
CCOC(=O)c1nn(-c2ccccc2C)c(=O)cc1OCC(=O)N1CCN(c2ccccc2)CC1	-5%	-12%	-21%	12	-8%
O=C(CCNc1ccc(Br)cc1)c1cccc([N+](=O)[O-])c1	18µM*	?	15µM*	-16	23µM*
COC(=O)c1ccc(C(NC(=O)OCc2ccccc2)/C(F)=C/[C@@H](C)C(=O)NCc2ccc(-c3ccccc3)cc2)cc1 (some centres not stated)	?	9%	16µM*	-2	-9%
CC(C)(C)c1ccc(NS(=O)(=O)c2ccc(N)cc2)cc1	?	-4%	2%	-29	1%
CCOC(=O)COc1ccc(S(=O)(=O)Nc2cccc(SC)c2)cc1	-18%	?	?	-9	10µM*
CC(C)(C)c1ccc(-c2conc2N)cc1	?	?	?	4	?
CC(=O)Nc1ccc(-c2ccnc3c2CC(C)(C(=O)Nc2cccc(C(F)(F)F)c2)O3)cc1 (configuration not stated)	?	?	15µM*	-62*	?
CCOc1ccc2oc(C(=O)OCC(=O)NC3CCCCC3)c(C)c2c1	1%	8%	-26%	12	0%
CC(=O)Nc1cccc(C(=O)/C=C/c2ccc(N(C)C)cc2)c1	?	1%	3%	?	3%
CCNC(=O)NC(=O)C(C)OC(=O)C1CCN(S(=O)(=O)c2ccccc2C(=O)OC)CC1 (configuration not stated)	15%	0%	-23%	31	0%
Cc1ccccc1OCC(=O)OCC(=O)Nc1ncc(Cl)c(C)c1Cl	-2%	-2%	-9%	8	1%[9.24 µM]
